Measured values as given in PubChem BioAssay (NCI).
The panel holds about 83,000 compounds, 20% with a hit somewhere; the sample as a whole holds those more often.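 Method: cells in 96-well plates; compound added at one concentration; 48 h incubation; percent growth measured; values under 10 scored active.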 Unmarked numbers belong to inactive results. Active and inactive are the calls of the source.

What was measured:
Experiment in all cases: NCI-60 one-dose screen, 48 h (100 = growth as untreated, 0 = no growth, -100 = all killed)
Settings in all cases: 10 µM unless noted
[1] = system: NCI-H23 lung
[2] = system: NCI-H226 lung
[3] = system: NCI-H322M lung
[4] = system: HOP-62 NSCLC
[5] = system: NCI-H460 lung
[6] = system: HOP-92 NSCLC
[7] = system: NCI-H522 lung
[8] = system: A549/ATCC NSCLC
[9] = system: 786-0 renal
[10] = system: COLO 205 colon
[11] = system: DU-145 prostate
[12] = system: K-562 leukemia
[13] = system: MALME-3M melanoma
[14] = system: MDA-MB-231 breast
[15] = system: RXF 393 renal
[16] = system: SF-268 CNS
[17] = system: SF-295 CNS
[18] = system: SF-539 CNS
[19] = system: UACC-257 melanoma
[20] = system: M14 melanoma

SMILES	growth [1]	growth [2]	growth [3]	growth [4]	growth [5]	growth [6]	growth [7]	growth [8]	growth [9]	growth [10]	growth [11]	growth [12]	growth [13]	growth [14]	growth [15]	growth [16]	growth [17]	growth [18]	growth [19]	growth [20]
CCN(CC)CCNC(=O)c1cn2ncnc(Oc3ccc(NC(=O)Nc4ccc(Cl)c(C(F)(F)F)c4)c(F)c3)c2c1C	-37.4% (active)	73.9%	34.4%	36.5%	-67% (active)	22.1%	-52.3% (active)	4.56% (active)	-86.1% (active)	-59.5% (active)	8.01% (active)	-23% (active)	-89.7% (active)	-82.5% (active)	-44.9% (active)	43.1%	-52.8% (active)	-79.8% (active)	-57.4% (active)	-83.2% (active)
CCCCCCCCCCCCCCCCCCOc1ccccc1CC(=O)OCC[N+]1(C)CCCC1	8.45% (active)	13.4%	68.1%	53.5%	27.5%	32.7%	6.85% (active)	23%	57.5%	9.44% (active)	45.4%	27%	31%	4.95% (active)	-26.3% (active)	20.7%	58%	40.2%	75.3%	20.7%
CN1CCN(C(=O)OCc2ccc3c(Cl)cc(Cl)c(O)c3n2)CC1	59.6%	98.3%	60%	45.9%	66.8%	71.1%	79.6%	62.5%	86.6%	107%	56.3%	18.1%	81%	90.5%	71.3%	53.3%	45.3%	66.2%	89.3%	55.4%
COc1cc2c(c(OC)c1OC)C(=O)CC(c1cccc(NC(=O)c3ccc(Br)cc3)c1)O2 (stereo not given)	51.2%	49.2%	72.5%	47.2%	57%	25.7%	9.27% (active)	48.6%	78.1%	55.5%	58.7%	5.9% (active)	46.6%	37.3%	66.3%	57.6%	41.8%	79.1%	53.1%	20%
Cc1ccc(-c2nc3nc(-c4ccc(F)cc4)nc(N4CCNCC4)c3o2)cc1	94.4%	116%	87.7%	77.6%	-84.6% (active)	90.8%	79.8%	27.2%	-92.8% (active)	-78.1% (active)	41.7%	-53.1% (active)	107%	-29.1% (active)	109%	96.7%	91.6%	-72.3% (active)	105%	-70.9% (active)
Cc1cccc2c1NC(=O)C2(c1ccc(O)cc1)c1ccc(O)cc1	38%	25.2%	10.1%	92%	103%	48.7%	61.4%	71.6%	94.8%	-4.74% (active)	84.6%	99.9%	93.1%	86.3%	-11.2% (active)	96.7%	73.1%	95.2%	79.4%	94.4%
O=S(=O)(Nc1ccccc1)c1ccc(C2CC3(Cl)C(Cl)=C(Cl)C2(Cl)C3(Cl)Cl)cc1 (stereo not given)	22.1%	74.3%	61.5%	51.4%	21.1%	-10.3% (active)	29.9%	30.2%	32.4%	29.2%	66.4%	27%	35.1%	59.3%	32.9%	57.2%	8.38% (active)	72.9%	36.8%	52.6%
O=C1/C(=C/c2cccs2)SC(=S)N1CCCN1CCOCC1	96.7%	95.5%	94.7%	111%	99%	23%	71.5%	93.2%	92.7%	111%	92%	85.4%	84.3%	82.7%	99.6%	102%	102%	92.7%	93.9%	93.4%
CS(=O)(=O)c1cccc(-c2c(-c3cccc(OS(N)(=O)=O)c3)nc3sccn23)c1	108%	92.5%	98.2%	93.8%	105%	77.8%	96.9%	106%	101%	117%	113%	100%	102%	93%	107%	101%	98.3%	93.5%	106%	105%
CC1(c2ccccc2O)NN=C(/N=C/c2cccc([N+](=O)[O-])c2)N1C(Cc1c[nH]c2ccccc12)C(=O)O (stereo not given)	80.3%	82.1%	97.6%	65.8%	102%	81.2%	70.2%	103%	99.5%	84%	114%	89.8%	94.1%	80.5%	90.9%	95.7%	107%	99.4%	90.6%	92%
COC(=O)c1c2c(c[n+]([O-])c1C)C(=O)C(NCc1ccccc1)=CC2=O	-34.1% (active)	-9.27% (active)	-8.65% (active)	4.14% (active)	-30.3% (active)	-29.7% (active)	-30.5% (active)	-19.8% (active)	10.5%	-52.5% (active)	-87.1% (active)	1.41% (active)	-93.4% (active)	-3.95% (active)	-26% (active)	-13.9% (active)	-45.3% (active)	-71.7% (active)	-81.5% (active)	-77.8% (active)
O=C(c1cc2ccccc2o1)c1nn(-c2ccccc2)/c(=N/N=Cc2cn(-c3ccccc3)nc2-c2cc3ccccc3oc2=O)s1	99.4%	99.4%	92%	97.6%	106%	73.2%	88%	106%	103%	117%	103%	78.2%	98.9%	86.2%	107%	96.8%	104%	98.4%	103%	97.8%
COc1ccc(-c2cc(-c3ccc(Cl)cc3)c(C#N)c(=O)n2CCCCC(=O)Nc2ccccc2N)cc1	63.4%	55.3%	63.8%	64.1%	37.6%	-3.51% (active)	48.6%	43.8%	68.8%	20.2%	59.9%	24.8%	59.3%	39.3%	14.2%	65.5%	-14.5% (active)	73.9%	44.7%	-7.3% (active)
CCCCCCCCn1ccc2cc(NC(=O)CN3CCN(c4nc(C)cc(Cl)n4)CC3)ccc21	91.5%	88.9%	87.8%	99.3%	100%	79.3%	81.5%	96.3%	97.7%	100%	101%	85.2%	91.5%	107%	103%	96.3%	102%	107%	114%	96.1%
COc1ccc2c(c1)c(-c1noc(C(=O)c3cn(C)c4ccc(Br)cc34)n1)cn2C	99.3%	93.8%	97%	93.9%	105%	108%	76.9%	84.5%	112%	110%	113%	88%	93.9%	103%	114%	99.2%	117%	101%	92.7%	97%
